Measurements taken from publication PMC7862700, “An all-to-all approach to the identification of sequence-specific readers for epigenetic DNA modifications on cytosine”.

Columns and labels:
Assay in all cases: DAPPL (digital affinity profiling via proximity ligation, sequencing); 10 mM Tris-HCl pH 7.5, 50 mM NaCl, 1 mM DTT, 4% glycerol, room temperature, 30 min; GST-TFs on glutathione beads, 16-mer random dsDNA library, 0.1% formaldehyde crosslink after washing; high values mean tight binding
FLI1 = molecular target: T1, FLI1 (Homo sapiens, UniProt Q01543 1-452); conditions: protein: recombinant; tags: N-terminal GST; dsDNA, one strand shown
T1 sequence: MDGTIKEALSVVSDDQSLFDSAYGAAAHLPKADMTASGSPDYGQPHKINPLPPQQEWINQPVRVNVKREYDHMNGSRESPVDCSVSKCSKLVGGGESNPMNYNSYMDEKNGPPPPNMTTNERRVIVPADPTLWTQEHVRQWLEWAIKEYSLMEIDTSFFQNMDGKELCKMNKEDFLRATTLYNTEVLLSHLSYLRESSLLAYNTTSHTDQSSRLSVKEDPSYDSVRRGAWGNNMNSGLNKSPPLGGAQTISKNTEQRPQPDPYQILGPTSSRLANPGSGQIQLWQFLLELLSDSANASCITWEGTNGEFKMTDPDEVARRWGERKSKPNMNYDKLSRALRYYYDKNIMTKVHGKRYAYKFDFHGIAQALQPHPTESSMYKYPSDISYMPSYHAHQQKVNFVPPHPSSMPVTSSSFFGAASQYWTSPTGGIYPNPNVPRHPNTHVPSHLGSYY
In short: (§1)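 A tag-only sample was pooled with DNA-barcoded human transcription factors that had been expressed in yeast as GST fusions and captured on glutathione beads. The pools were incubated for 30 min at room temperature with 200 nmole of a random double-stranded 16-mer DNA library in Tris/NaCl/DTT/glycerol buffer, then washed, crosslinked with 0.1% formaldehyde, proximity-ligated (BsaI/T4 ligase, 1 h, 37 °C), PCR-amplified and sequenced on an Illumina NextSeq500. Binding signal is each hexamer's read frequency for a factor divided by its frequency for the tag-only sample.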

ELK1 = molecular target: T2, ELK1 (Homo sapiens, UniProt P19419 1-428); conditions: protein: recombinant; tags: N-terminal GST; dsDNA, one strand shown
T2 sequence: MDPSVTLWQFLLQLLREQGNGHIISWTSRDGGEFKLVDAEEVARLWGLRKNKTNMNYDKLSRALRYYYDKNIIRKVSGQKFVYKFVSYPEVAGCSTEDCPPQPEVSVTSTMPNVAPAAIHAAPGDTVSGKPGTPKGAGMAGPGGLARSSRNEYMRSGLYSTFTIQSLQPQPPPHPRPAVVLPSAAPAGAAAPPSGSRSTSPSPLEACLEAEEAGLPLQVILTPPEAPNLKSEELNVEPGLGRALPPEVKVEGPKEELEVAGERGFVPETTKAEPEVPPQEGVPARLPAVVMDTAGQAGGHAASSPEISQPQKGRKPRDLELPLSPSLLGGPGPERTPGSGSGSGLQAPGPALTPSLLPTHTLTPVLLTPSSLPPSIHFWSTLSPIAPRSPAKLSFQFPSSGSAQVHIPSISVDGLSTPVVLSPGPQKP
In short: as §1

GABPA = molecular target: T3, GABPA (Homo sapiens, UniProt Q06546 1-454); conditions: protein: recombinant; tags: N-terminal GST; dsDNA, one strand shown
T3 sequence: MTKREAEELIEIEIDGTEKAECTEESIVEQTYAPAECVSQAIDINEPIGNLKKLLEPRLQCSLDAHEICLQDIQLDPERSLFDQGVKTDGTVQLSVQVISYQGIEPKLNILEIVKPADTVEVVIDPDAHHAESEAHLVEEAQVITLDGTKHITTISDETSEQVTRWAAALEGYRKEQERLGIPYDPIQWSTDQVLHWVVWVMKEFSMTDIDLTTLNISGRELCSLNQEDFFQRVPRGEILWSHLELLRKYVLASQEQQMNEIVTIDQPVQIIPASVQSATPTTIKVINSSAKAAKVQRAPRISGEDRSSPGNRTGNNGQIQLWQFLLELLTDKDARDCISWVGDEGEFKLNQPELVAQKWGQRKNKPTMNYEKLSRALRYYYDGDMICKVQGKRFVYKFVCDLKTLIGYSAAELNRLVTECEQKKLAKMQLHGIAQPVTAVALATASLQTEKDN
In short: as §1

ERG = molecular target: T4, ERG (Homo sapiens, UniProt P11308 1-479); conditions: protein: recombinant; tags: N-terminal GST; dsDNA, one strand shown
T4 sequence: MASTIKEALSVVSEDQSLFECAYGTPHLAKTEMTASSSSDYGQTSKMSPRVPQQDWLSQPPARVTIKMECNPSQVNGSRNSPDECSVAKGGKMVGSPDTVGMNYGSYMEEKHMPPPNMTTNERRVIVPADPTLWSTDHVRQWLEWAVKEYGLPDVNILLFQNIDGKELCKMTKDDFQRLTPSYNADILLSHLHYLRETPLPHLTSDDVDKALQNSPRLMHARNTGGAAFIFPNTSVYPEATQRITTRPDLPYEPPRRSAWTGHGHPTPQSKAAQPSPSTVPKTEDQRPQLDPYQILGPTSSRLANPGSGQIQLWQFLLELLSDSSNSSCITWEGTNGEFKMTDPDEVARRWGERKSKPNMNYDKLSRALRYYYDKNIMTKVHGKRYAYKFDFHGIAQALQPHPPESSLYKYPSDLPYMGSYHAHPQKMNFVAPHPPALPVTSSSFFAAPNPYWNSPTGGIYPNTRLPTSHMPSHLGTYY
In short: as §1

EHF = molecular target: T5, EHF (Homo sapiens, UniProt Q9NZC4 1-300); conditions: protein: recombinant; tags: N-terminal GST; dsDNA, one strand shown
T5 sequence: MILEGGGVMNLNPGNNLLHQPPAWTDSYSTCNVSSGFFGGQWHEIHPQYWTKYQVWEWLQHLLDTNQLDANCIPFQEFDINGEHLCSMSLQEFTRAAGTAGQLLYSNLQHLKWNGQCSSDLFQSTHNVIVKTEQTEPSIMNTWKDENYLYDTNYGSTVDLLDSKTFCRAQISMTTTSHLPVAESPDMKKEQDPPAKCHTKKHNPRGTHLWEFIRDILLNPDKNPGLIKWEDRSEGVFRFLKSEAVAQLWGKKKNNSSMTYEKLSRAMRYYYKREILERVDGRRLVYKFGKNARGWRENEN
In short: as §1

SPI1 = SPI1 (Homo sapiens, UniProt P17947 1-270); conditions: protein: recombinant; tags: N-terminal GST; dsDNA, one strand shown
In short: as §1

SPIB = SPIB (Homo sapiens, UniProt Q01892 1-262); conditions: protein: recombinant; tags: N-terminal GST; dsDNA, one strand shown
SPIB, sequence (Q01892 whole entry): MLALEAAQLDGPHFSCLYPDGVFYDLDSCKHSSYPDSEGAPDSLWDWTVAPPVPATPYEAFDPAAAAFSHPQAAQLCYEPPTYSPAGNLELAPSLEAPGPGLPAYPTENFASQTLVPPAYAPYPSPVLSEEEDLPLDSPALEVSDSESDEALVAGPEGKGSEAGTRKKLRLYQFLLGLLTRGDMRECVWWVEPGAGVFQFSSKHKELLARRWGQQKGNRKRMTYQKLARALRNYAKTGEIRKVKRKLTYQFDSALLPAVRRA
In short: as §1

ELK3 = molecular target: T6, ELK3 (Homo sapiens, UniProt P41970 1-407); conditions: protein: recombinant; tags: N-terminal GST; dsDNA, one strand shown
T6 sequence: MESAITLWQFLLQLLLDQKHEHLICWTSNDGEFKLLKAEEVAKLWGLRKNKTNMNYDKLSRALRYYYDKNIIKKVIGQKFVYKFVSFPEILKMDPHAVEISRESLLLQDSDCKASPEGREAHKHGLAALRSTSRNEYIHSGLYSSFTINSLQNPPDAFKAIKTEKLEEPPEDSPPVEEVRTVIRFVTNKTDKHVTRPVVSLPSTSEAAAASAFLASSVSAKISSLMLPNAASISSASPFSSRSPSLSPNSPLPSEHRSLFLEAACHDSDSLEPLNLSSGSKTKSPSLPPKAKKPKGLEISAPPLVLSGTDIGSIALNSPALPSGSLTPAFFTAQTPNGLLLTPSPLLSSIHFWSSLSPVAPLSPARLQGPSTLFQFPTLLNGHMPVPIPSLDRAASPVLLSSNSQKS
In short: as §1

FEV = molecular target: T7, FEV (Homo sapiens, UniProt Q99581 1-238); conditions: protein: recombinant; tags: N-terminal GST; dsDNA, one strand shown
T7 sequence: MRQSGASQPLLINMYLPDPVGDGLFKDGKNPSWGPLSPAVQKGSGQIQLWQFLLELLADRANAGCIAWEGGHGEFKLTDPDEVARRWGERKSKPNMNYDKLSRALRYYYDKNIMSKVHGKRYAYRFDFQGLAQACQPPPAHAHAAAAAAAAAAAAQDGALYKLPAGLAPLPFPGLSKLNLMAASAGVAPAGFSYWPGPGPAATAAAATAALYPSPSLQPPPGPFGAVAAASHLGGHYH
In short: as §1

ETV5 = ETV5 (Homo sapiens, UniProt P41161 1-510); conditions: protein: recombinant; tags: N-terminal GST; dsDNA, one strand shown
ETV5, sequence (P41161 whole entry): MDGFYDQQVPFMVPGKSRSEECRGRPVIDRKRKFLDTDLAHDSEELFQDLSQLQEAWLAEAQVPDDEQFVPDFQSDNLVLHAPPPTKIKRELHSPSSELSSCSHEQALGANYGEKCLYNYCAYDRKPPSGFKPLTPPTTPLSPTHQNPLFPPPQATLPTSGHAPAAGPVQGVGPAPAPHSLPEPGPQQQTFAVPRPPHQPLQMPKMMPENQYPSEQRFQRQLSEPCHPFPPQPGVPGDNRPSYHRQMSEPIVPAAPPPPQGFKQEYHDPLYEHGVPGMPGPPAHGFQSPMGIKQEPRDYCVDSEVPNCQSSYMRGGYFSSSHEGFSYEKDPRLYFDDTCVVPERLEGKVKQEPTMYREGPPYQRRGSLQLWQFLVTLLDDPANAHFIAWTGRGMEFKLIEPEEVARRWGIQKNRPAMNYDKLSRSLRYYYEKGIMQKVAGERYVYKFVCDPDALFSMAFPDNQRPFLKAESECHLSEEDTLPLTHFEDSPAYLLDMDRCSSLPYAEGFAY
In short: as §1

HSF1 = HSF1 (Homo sapiens, UniProt Q00613 1-529); conditions: protein: recombinant; tags: N-terminal GST; chain copies: 3; dsDNA, one strand shown
HSF1, sequence (Q00613 whole entry): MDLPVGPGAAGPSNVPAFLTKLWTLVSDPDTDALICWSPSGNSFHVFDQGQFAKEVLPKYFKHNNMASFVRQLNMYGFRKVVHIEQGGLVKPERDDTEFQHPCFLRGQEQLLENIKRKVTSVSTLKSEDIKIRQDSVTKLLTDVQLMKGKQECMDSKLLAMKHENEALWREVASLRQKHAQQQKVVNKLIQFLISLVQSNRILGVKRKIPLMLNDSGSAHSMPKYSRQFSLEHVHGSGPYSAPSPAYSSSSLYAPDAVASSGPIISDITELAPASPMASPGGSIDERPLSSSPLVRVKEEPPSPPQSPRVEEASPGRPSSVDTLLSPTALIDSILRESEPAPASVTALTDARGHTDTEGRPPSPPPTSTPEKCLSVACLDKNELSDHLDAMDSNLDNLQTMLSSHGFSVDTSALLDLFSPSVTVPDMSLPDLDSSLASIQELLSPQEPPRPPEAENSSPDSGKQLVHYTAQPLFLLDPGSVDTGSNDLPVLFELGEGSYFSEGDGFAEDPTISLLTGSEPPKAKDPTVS
In short: as §1

ELF4 = ELF4 (Homo sapiens, UniProt Q99607 1-663); conditions: protein: recombinant; tags: N-terminal GST; dsDNA, one strand shown
ELF4, sequence (Q99607 whole entry): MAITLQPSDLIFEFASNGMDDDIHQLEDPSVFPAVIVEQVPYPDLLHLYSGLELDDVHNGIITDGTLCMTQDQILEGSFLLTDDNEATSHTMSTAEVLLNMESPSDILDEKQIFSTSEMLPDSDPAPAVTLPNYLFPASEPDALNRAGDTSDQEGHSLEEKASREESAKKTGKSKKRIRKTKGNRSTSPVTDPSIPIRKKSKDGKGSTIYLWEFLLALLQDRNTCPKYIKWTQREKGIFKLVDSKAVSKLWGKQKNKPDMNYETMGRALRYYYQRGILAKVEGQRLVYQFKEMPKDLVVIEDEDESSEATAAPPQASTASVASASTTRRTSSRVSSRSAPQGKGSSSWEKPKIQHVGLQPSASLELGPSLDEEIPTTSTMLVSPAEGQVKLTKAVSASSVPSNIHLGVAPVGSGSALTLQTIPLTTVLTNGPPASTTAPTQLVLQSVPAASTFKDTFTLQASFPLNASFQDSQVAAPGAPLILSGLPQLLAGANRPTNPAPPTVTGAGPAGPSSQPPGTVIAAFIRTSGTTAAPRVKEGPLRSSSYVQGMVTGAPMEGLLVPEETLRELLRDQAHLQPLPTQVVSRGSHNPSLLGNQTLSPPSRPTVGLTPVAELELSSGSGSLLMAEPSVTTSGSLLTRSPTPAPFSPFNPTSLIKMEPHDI
In short: as §1

ELK4 = molecular target: T8, ELK4 (Homo sapiens, UniProt P28324-2 1-405); conditions: protein: recombinant; tags: N-terminal GST; dsDNA, one strand shown
T8 sequence: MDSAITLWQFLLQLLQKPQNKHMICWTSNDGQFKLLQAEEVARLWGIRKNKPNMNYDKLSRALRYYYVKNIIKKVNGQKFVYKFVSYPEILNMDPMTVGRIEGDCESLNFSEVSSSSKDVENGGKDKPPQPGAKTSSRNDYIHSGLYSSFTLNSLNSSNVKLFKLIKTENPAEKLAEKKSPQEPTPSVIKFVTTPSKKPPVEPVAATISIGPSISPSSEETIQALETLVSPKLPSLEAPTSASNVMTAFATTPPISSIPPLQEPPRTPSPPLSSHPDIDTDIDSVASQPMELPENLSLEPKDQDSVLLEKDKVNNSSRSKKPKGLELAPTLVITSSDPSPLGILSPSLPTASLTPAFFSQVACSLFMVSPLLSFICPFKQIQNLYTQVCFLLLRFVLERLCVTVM
In short: as §1

ETV2 = molecular target: T9, ETV2 (Homo sapiens, UniProt O00321 1-342); conditions: protein: recombinant; tags: N-terminal GST; dsDNA, one strand shown
T9 sequence: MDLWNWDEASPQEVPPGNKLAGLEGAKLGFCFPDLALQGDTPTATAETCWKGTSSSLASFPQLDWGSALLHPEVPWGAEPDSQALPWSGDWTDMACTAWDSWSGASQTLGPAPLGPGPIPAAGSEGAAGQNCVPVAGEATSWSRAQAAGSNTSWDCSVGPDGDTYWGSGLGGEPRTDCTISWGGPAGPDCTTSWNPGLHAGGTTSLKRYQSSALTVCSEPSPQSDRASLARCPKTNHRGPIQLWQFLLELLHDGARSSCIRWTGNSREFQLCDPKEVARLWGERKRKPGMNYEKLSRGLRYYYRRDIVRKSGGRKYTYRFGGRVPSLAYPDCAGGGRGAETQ
In short: as §1

ELF3 = molecular target: T10, ELF3 (Homo sapiens, UniProt P78545 1-371); conditions: protein: recombinant; tags: N-terminal GST; dsDNA, one strand shown
T10 sequence: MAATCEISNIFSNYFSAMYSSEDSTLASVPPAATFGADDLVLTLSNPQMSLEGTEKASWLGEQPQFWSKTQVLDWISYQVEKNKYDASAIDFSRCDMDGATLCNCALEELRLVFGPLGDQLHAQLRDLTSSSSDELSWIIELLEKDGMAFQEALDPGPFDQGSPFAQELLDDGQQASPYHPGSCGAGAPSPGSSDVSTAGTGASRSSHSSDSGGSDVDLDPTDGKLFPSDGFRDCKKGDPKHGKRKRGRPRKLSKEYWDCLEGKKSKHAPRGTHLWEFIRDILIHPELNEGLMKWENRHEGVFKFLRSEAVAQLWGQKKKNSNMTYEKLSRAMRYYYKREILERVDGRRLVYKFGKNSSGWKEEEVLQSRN
In short: as §1

CRX = CRX (Homo sapiens, UniProt O43186 1-299); conditions: protein: recombinant; tags: N-terminal GST; dsDNA, one strand shown
CRX, sequence (O43186 whole entry): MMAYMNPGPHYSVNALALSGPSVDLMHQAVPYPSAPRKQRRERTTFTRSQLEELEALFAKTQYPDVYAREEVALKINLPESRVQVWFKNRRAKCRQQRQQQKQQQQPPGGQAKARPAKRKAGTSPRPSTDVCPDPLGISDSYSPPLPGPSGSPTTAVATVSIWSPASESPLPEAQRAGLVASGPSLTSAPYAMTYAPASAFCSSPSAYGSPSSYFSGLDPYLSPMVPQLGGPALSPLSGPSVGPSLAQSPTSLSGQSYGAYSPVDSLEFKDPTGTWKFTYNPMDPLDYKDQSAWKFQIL
In short: as §1

ETV1 = ETV1 (Homo sapiens, UniProt P50549 1-477); conditions: protein: recombinant; tags: N-terminal GST; dsDNA, one strand shown
ETV1, sequence (P50549 whole entry): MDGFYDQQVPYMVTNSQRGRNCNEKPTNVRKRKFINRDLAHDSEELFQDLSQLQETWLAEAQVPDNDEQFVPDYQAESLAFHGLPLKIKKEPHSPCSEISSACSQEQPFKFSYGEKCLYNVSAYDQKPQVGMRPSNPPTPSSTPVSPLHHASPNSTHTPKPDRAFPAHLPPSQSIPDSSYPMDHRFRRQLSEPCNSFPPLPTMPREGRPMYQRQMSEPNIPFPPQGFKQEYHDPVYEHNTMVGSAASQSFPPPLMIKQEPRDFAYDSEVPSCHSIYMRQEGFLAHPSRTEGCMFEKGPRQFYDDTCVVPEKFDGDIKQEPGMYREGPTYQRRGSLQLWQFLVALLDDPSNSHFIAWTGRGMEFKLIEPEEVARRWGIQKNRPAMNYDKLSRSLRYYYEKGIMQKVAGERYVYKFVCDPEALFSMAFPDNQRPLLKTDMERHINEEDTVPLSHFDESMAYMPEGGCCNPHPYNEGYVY
In short: as §1

## TTTAGG
FLI1
  binding signal: 1.05 fold enrichment (6-mer frequency, TF over GST control)
ELK1
  binding signal: 1.12 fold enrichment (6-mer frequency, TF over GST control)
GABPA
  binding signal: 1.11 fold enrichment (6-mer frequency, TF over GST control)
ERG
  binding signal: 1.08 fold enrichment (6-mer frequency, TF over GST control)
EHF
  binding signal: 1.06 fold enrichment (6-mer frequency, TF over GST control)
SPI1
  binding signal: 1.08 fold enrichment (6-mer frequency, TF over GST control)
SPIB
  binding signal: 1.15 fold enrichment (6-mer frequency, TF over GST control)
ELK3
  binding signal: 1.07 fold enrichment (6-mer frequency, TF over GST control)
FEV
  binding signal: 1.09 fold enrichment (6-mer frequency, TF over GST control)
ETV5
  binding signal: 1.06 fold enrichment (6-mer frequency, TF over GST control)
HSF1
  binding signal: 1.25 fold enrichment (6-mer frequency, TF over GST control)
ELF4
  binding signal: 1.05 fold enrichment (6-mer frequency, TF over GST control)
ELK4
  binding signal: 1.11 fold enrichment (6-mer frequency, TF over GST control)
ETV2
  binding signal: 1.09 fold enrichment (6-mer frequency, TF over GST control)
ELF3
  binding signal: 1.09 fold enrichment (6-mer frequency, TF over GST control)
CRX
  binding signal: 1.5 fold enrichment (6-mer frequency, TF over GST control)
ETV1
  binding signal: 1.13 fold enrichment (6-mer frequency, TF over GST control)
